Measurements: the supplement of paper PMC9694430

Legend:
Assay in all cases: thermal shift delta Tm vs DMSO control; higher = stronger stabilization (binding)
Conditions in all cases: 12.5 µM; protein concentration 2 µM
LOC_OS04G57630-cb004 = test system: LOC_OS04G57630-cb004
Summary of the method: (§1)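 Thermal shift values come from differential scanning fluorimetry on purified rice kinase domains made in E. coli, with melting temperatures obtained from Boltzmann fits. Samples of 19.5 μl held 2 μM kinase, 100 mM potassium phosphate pH 7.5, 150 mM NaCl, 10% glycerol, 5 × SYPRO Orange and compound in DMSO, and were heated from 25°C to 95°C at 0.05°C/s. Each shift is a triplicate mean relative to the DMSO-only protein sample.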

LOC_OS05G07850-cb002 = test system: LOC_OS05G07850-cb002
Summary of the method: as §1

LOC_OS05G16824-cb004 = test system: LOC_OS05G16824-cb004
Summary of the method: as §1

LOC_OS05G28520-cb001 = test system: LOC_OS05G28520-cb001
Summary of the method: as §1

LOC_OS05G30820-cb001 = test system: LOC_OS05G30820-cb001
Summary of the method: as §1

LOC_OS05G43570-cb004 = test system: LOC_OS05G43570-cb004
Summary of the method: as §1

LOC_OS06G16330-cb003 = test system: LOC_OS06G16330-cb003
LOC_OS06G16330-cb003, sequence (as listed by the source): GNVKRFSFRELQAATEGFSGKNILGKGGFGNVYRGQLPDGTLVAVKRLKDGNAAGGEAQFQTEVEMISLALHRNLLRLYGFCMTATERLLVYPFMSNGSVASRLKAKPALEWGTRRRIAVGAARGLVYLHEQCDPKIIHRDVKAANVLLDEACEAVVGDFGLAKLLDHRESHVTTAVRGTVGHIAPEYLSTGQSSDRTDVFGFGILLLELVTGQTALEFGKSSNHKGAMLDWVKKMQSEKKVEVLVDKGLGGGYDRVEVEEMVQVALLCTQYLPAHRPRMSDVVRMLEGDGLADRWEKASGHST
Summary of the method: as §1

LOC_OS06G22820-cb001 = test system: T1, LOC_OS06G22820-cb001
T1 sequence (whole entry): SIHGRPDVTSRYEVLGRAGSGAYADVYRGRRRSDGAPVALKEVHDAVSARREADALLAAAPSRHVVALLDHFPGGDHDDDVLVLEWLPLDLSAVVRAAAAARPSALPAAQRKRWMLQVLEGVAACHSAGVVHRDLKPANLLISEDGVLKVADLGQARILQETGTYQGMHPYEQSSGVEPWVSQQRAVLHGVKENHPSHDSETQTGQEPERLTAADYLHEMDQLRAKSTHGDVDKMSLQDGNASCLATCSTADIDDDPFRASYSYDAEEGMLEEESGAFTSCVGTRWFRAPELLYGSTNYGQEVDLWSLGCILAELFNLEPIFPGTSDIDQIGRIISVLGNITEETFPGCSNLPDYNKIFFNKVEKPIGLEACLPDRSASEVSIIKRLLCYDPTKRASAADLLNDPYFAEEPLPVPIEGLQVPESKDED
Summary of the method: as §1

LOC_OS07G06570-cb004 = test system: LOC_OS07G06570-cb004
Summary of the method: as §1

LOC_OS07G07230-cb001 = test system: LOC_OS07G07230-cb001
Summary of the method: as §1
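Note: purified Escherichia coli-expressed rice kinase domain construct.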

Row | Structure (SMILES) | thermal shift delta Tm (LOC_OS04G57630-cb004) [°C] | thermal shift delta Tm (LOC_OS05G07850-cb002) [°C] | thermal shift delta Tm (LOC_OS05G16824-cb004) [°C] | thermal shift delta Tm (LOC_OS05G28520-cb001) [°C] | thermal shift delta Tm (LOC_OS05G30820-cb001) [°C] | thermal shift delta Tm (LOC_OS05G43570-cb004) [°C] | thermal shift delta Tm (LOC_OS06G16330-cb003) [°C] | thermal shift delta Tm (LOC_OS06G22820-cb001) [°C] | thermal shift delta Tm (LOC_OS07G06570-cb004) [°C] | thermal shift delta Tm (LOC_OS07G07230-cb001) [°C]
1 | CC(C)c1ccc2oc3nc(N)c(C(=O)O)cc3c(=O)c2c1 [Amlexanox] | 0.42 | 2.22 | 2.16 | 0.29 | 2.58 | 0.12 | 2.5 | 0.56 | 0.44 | 0.63
2 | O=C(O)[C@]1(Cc2cccc(Nc3nccs3)n2)CC[C@@H](Oc2cccc(Cl)c2F)CC1 | 1.26 | 13 | 2.5 | 0.88 | 4.08 | 0.24 | 20.6 | 0.38 | 0.16 | -1.36
3 | CCOC(=O)c1cnc2ccc(-c3cncc(NS(=O)(=O)c4ccccc4)c3)cn12 | 0.28 | 3.75 | 1.63 | 0.65 | 0.47 | 0.51 | 2.32 | 0.38 | 0.45 | 0.1
4 | Cc1cc(C(C)Nc2ccccc2)c2nc(N3CCOCC3)cc(=O)n2c1 (stereo not given) | -0.32 | 0.35 | -2.9 | 0.25 | 0.38 | 0.22 | 0.32 | 0.59 | 0.64 | 0.53
5 | Cc1cn(-c2cc(NC(=O)c3ccc(C)c(Nc4nccc(-c5cnccn5)n4)c3)cc(C(F)(F)F)c2)cn1 [Radotinib] | 0.16 | -1.11 | 0.06 | 0.56 | 0.41 | 0.62 | -0.09 | 0.69 | 1.06 | 0.23
6 | COc1cc2ncnc(Nc3ccc(Oc4ccccc4)cc3C)c2cc1OC | 0.31 | 8.78 | -9.65 | 0.23 | 0.05 | -0.01 | 2.86 | 0.95 | 1.5 | 0.54
7 | CCCCNc1ncc2c(-c3ccc(CN4CCN(C)CC4)cc3)cn([C@H]3CC[C@H](O)CC3)c2n1 | 6.55 | 11.9 | 15.5 | 0.68 | 1.96 | 0.44 | 13.5 | 0.17 | 0.92 | -0.01
8 | Cn1cc(-c2ccc3nnc(C(F)(F)c4ccc5ncccc5c4)n3n2)cn1 | 0.16 | 1.31 | 0.65 | 0.54 | 0.28 | 0.51 | 1.54 | 0.92 | 1.14 | -0.03
9 | O=C(Nc1ccccc1C(=O)NC1CCCCNC1=O)c1cc2ccccc2s1 (stereo not given) | 0.09 | 0.55 | -1.58 | 0.54 | 0.1 | 0.18 | -0.39 | 0.25 | 1.21 | 0.41
10 | CCOc1cn(-c2ccc(F)cc2C)nc1C(=O)Nc1ccc(Oc2ccnc3cc(OC)c(OC)cc23)c(F)c1 | 2.05 | 11.1 | -0.65 | 0.31 | 0.28 | 0.24 | 3.99 | 0.19 | 0.82 | 0.19
